Test results as given in PubChem BioAssay (NCI).
About 83,000 compounds went through this panel and 20% of them were active in at least one assay; those are over-represented in the sample as a whole.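 A percent growth of 40 corresponds to 60% growth inhibition; 0 means no net growth; -100 means all cells died. Active threshold: below 10.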 Activity calls are given as the source filed them.

system: TK-10 renal; assay: NCI-60 one-dose screen, 48 h (100 = growth as untreated, 0 = no growth, -100 = all killed); conditions: 10 µM unless noted
Method: Growth inhibition of the TK-10 human tumor cell line is measured as a screen for anti-cancer activity. Cells are grown in 96 well plates and exposed to the test compound for 48 hours. Compounds are tested at a single concentration, which is 10^-5 M for most compounds. The reported endpoint is percent growth (GI% or GIPRCNT), where numbers from 0 - 100% represent growth inhibition, and numbers from -100% - 0 represent cell death. For example, a value of 40 represents 60% growth inhibition. A value of 0 means no net growth occurred over the course of the experiment. A value of -40 indicates 40% of cells at the beginning of the experiment died by the end of the experiment. A value of -100 means all cells are dead at the end of the experiment.
NCI-60 Human Tumor Cell Lines Screen was performed using the standard one-dose NCI protocol, which is described in more detail at https://dtp.cancer.gov/discovery_development/nci-60/default.htm.
Compounds with GIPRCNT values below 10 were considered active. Activity score was based on GIPRCNT using the following formula: […]
Score is 0 for GIPRCNT values of 100 or above, 50 for GIPRCNT values of 0, and 100 for GIPRCNT values of -100.

Compound | growth
CCCSc1nc(Nc2ccc(/C(C)=N\NC(N)=S)cc2)c(C#N)c(-c2ccccc2)n1 | 95% (inactive)
Cc1cccc2c3c(sc12)C(c1ccc(Cl)cc1)c1c(nc(CC(=O)Nc2ccccc2)[nH]c1=O)O3 (stereo not given) | 132% (inactive)
O=S(=O)(NCCNc1nccc(-n2cnc3ccccc32)n1)c1ccc(C(F)(F)F)cc1 | 63.4% (inactive)
O=C1/C(=C/C=C/c2ccco2)SC(=S)N1C1CCCCC1 | 106% (inactive)
C#C[C@]1(O)CC[C@H]2[C@@H]3CC=C4c5sc(-c6ccc(C)cc6)nc5CC[C@]4(C)[C@H]3CC[C@@]21C | 77.4% (inactive)
CNC(=O)c1cc(-c2ccc(NS(=O)(=O)c3ccc(C)cc3)cc2)nc2cccnc12 | 118% (inactive)
CNC(=O)c1cc(-c2ccc(NC(=S)Nc3cc(C(F)(F)F)cc(C(F)(F)F)c3)cc2)nc2cccnc12 | 68.9% (inactive)
Nc1ncc(-c2ccc3ncnc(Nc4cccc(Cl)c4F)c3c2)cn1 | -2.85% (active)
CN1CCN(Cc2ccc(NC(=O)c3cncc(C#Cc4cnc5ccc(OCC6(C)COC6)nn45)c3)cc2C(F)(F)F)CC1 | -73.7% (active)
COc1ccccc1-n1cc(C#N)c(N)c1C(=O)c1ccc(C)cc1 | 102% (inactive)
CCOC(=O)C(=O)/C(=C\c1ccc(Cl)cc1)C(=O)N1C(=S)NC(=O)C1CC(C)C (stereo not given) | 135% (inactive)
Cn1cc(CNc2nc3ccc(OC/C(=C/F)CN)cc3o2)ccc1=O | 107% (inactive)
COC(=O)C1(C)CCC[C@]2(C)[C@H]3C[C@H]4C(C(C)C)=C[C@]3(CC[C@@H]12)[C@H]1[C@@H]4[C@@H](OC(=O)c2ccco2)CC[C@@H]1OC(=O)c1ccco1 (stereo not given in full) | 105% (inactive)
Cn1ccnc1C(=O)/C=C/c1ccc(CNC(=O)c2ccc(F)cc2)cc1 | 75% (inactive)
C=C1CC[C@@H]2[C@]3(C)COC(c4ccccc4)O[C@@H]3CC[C@@]2(C)[C@@H]1C/C=C1/C(=O)OC[C@H]1O (stereo not given in full) | 109% (inactive)
Cc1c(Cl)cccc1S(=O)(=O)Nc1ccc2c(c1)C(=O)N(C1CCC(=O)NC1=O)C2=O (stereo not given) | 75.2% (inactive)
CCCCCc1ccc(S(=O)(=O)Nc2cccc(-c3csc(NC(=O)CCCCCN4CCN(CCO)CC4)n3)c2)cc1 | 127% (inactive)
Cc1c(F)cc(C(N)=O)cc1NCC(=O)Nc1ccc([N+](=O)[O-])cc1 | 62.6% (inactive)
Cc1occc1-c1nc2s/c(=C/c3ccc(-c4cc(C(F)(F)F)ccc4Cl)o3)c(=O)n2n1 | 114% (inactive)
Cc1cc(C(NC(=O)CCCCCNc2cccc3c2C(=O)N(C2CCC(=O)NC2=O)C3=O)c2ccc3c(c2)OC(F)(F)O3)c(O)c2ncccc12 (stereo not given) | 93.8% (inactive)

Compound | growth
CCN(CC)c1cn(-c2ccc(S(N)(=O)=O)cc2)nn1 | 103% (inactive)
CCOP(=O)(OCC)OC[C@]12CCC(C)(C)C=C1[C@H]1CC[C@@H]3[C@@]4(C)CC[C@H](OP(=O)(OCC)OCC)C(C)(C)[C@@H]4CC[C@@]3(C)[C@]1(C)CC2 | -18% (active)
CC(=O)c1ccc(Nc2nc(SCC(C)C)nc(-c3ccc(F)cc3)c2C#N)cc1 | 123% (inactive)
CC(=O)c1cc(C(=O)N2c3ccccc3Sc3ccccc32)n2ccc3ccccc3c12 | 98.4% (inactive)
NC(N)=Nc1ccc(Oc2cccc(Nc3ccc(Cl)cc3)c2)cn1 | 50% (inactive)
CCn1c2ccccc2c2cc(-n3nncc3-c3ccccc3)ccc21 | 90.5% (inactive)
NS(=O)(=O)c1ccc(Nc2nc(N/N=C/c3ccc(Cl)cc3)nc(Nc3ccccc3)n2)cc1 | 103% (inactive)
Nc1ncc(-c2ccc3ncnc(N4CCc5cc(F)c(F)cc54)c3c2)cn1 | -2.82% (active)
COc1cccc2c1CN(C(=O)c1ccc(O)c(C(=O)N3Cc4ccc(OCCC[P+](c5ccccc5)(c5ccccc5)c5ccccc5)cc4C3)c1)C2 | 116% (inactive)
CC[C@H](CO)Nc1ccc2ncc(C#Cc3cncc(C(=O)Nc4ccc(CN5CCN(C)CC5)c(C(F)(F)F)c4)c3)n2n1 | -57% (active)
COc1cc(OC)c(S(N)(=O)=O)cc1C(=O)/C=C/c1ccc(C)cc1 | 25.5% (inactive)
C#Cc1nc(C(=O)NCCC(=O)Nc2ccc(NC(=O)c3ccc(/C=C/C(=O)c4nccn4C)cc3)cc2)cs1 | 69.9% (inactive)
Cc1ccc(-n2cc(/C=N/NC(=O)c3nc(N)n[nH]3)c(-c3ccc(S(C)(=O)=O)cc3)n2)cc1 | 119% (inactive)
COC(=O)c1ccc(NC2=C/C(=N/S(=O)(=O)c3ccc(C(=O)O)cc3)c3ccccc3C2=O)cc1 | 156% (inactive)
O=C(NCc1ncc[nH]1)c1ccc(-c2nc3ccc4[nH]ncc4c3c3c2CCCC3)cc1 | -2.79% (active)
COc1cccc(O)c1/C=C(/C)c1ccc2c(OC)cccc2[o+]1 | 140% (inactive)
Cn1ccnc1C(=O)/C=C/c1ccc(NC(=O)c2c(F)c(F)c(F)c(F)c2F)cc1 | 133% (inactive)
Cc1ccc2sc3c(c2c1)OC(N)=C(C#N)C3c1ccc(Cl)cc1 (stereo not given) | 97.3% (inactive)
Cc1cc(C)c2sc(=O)n(Cc3nnc(SCCC(=O)O)o3)c2n1 | 103% (inactive)
COc1ccc(-n2c(SCc3nnc(NC(=O)c4ccc(Br)cc4)s3)nc3cc(OC)c(OC)cc3c2=O)cc1 | 118% (inactive)
